The values that follow come from PubChem BioAssay.

Calls of active or inactive are those of the source.

A short description of test [1]: optical density shifts of acrAB sulA E. coli – strain DRC41, OD650, 48 h, E. coli filamentation inducer project, primary screen (AID 1152).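 Further: E. coli MC1000 strain DRC41 lacking acrAB efflux pump and sulA.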 Conditions: higher = more signal, called active from +8 up or from −8 down.
A short description of test [2]: probe aLefty1 binding on compound microarray – biochemical, small-molecule microarray, 635/667 nm fluorescence, primary screen (AID 1153).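 Further: score merges spot fluorescence with signal-to-noise ratio from the scanned slide images.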 Conditions: higher = more signal.
The nature of test [3]: plasmodial surface anion channel blockers, osmotic lysis – cell-based, P. falciparum Indochina, OD700, 1 h, primary screen (AID 1154). As to conditions: P. falciparum Indochina infected RBC osmotic lysis, higher = more signal, called active from +8 up or from −8 down.
A short description of test [4]: plasmodial surface anion channel blockers, osmotic lysis – cell-based, P. falciparum Indochina, OD700, 2 h, primary screen (AID 1155).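 Further: lysis reports solute entry through the parasite surface anion channel PSAC.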 Conditions: P. falciparum Indochina infected erythrocytes, higher = more signal, called active from +8 up or from −8 down.
Test [5] can be described thus: changes in parasitized red cell lysis, either direction – P. falciparum Indochina, OD700, 3 h, PSAC antagonist project, primary screen (AID 1156). Conditions: P. falciparum-infected erythrocytes, osmotic lysis, higher = more signal, called active from +8 up or from −8 down.
Test [6] is described as follows: plasmodial surface anion channel blockers, osmotic lysis – cell-based, P. falciparum Indochina, OD700, 18 h, primary screen (AID 1157). As to conditions: P. falciparum Indochina infected erythrocytes, osmotic lysis OD700, 18 h; higher = more signal, called active from +8 up or from −8 down.
The nature of test [7]: S6 kinase pathway phospho-S6 level changes – cell-based, A549, cytoblot, luminescence, serum-stimulated, primary screen (AID 1158).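 Further: serum-stimulated A549 lung adenocarcinoma cells; signal is phosphorylated S6 detected by cytoblot immunostaining with HRP secondary.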 Conditions: 5 h, higher = more signal.
Test [8] concerns the target NADPH oxidase 2 (Homo sapiens) (UniProt P04839). Put plainly: compounds shifting NOX2 Amplex Red fluorescence – cell-based, HEK293-NOX2, PMA-stimulated, NOX inhibitor project, primary screen (AID 1159). Further: test concentration not given here. As to conditions: 45 min, higher = more signal, called active from +8 up or from −8 down.
Test [9] has as its target NADPH oxidase 4 (Homo sapiens) (UniProt Q9NPH5). Put plainly: compounds shifting NOX4 Amplex Red fluorescence – cell-based, HEK293-NOX4, tetracycline-induced, NOX inhibitor project, primary screen (AID 1160). As to conditions: HEK293-NOX4, Amplex Red H2O2 fluorescence, 45 min; higher = more signal, called active from +8 up or from −8 down.
For test [10], the target named is NADPH oxidase 5 (Homo sapiens) (UniProt Q96PH1). Put plainly: compounds shifting NOX5 Amplex Red fluorescence – cell-based, HEK293-NOX5, NOX inhibitor project, primary screen (AID 1161). Conditions: HEK293-NOX5, ionomycin, 45 min, higher = more signal.
Test [11] is described as follows: compound effects on lung adenocarcinoma cell viability – A549, calcein-AM fluorescence, 48 h, basal, profiling panel (AID 1162). Further: test concentration not given here. As to conditions: higher = more signal.
The nature of test [12]: compound effects on differentiated 3T3-L1 adipocyte viability – cell-based, 3T3-L1 adipocytes, calcein-AM fluorescence, 48 h, basal, profiling panel (AID 1163). Further: test concentration not given here. As to conditions: 3T3-L1 adipocytes viability, higher = more signal.
The nature of test [13]: compound effects on hepatocellular carcinoma cell viability – HepG2, calcein-AM fluorescence, 48 h, basal, profiling panel (AID 1164). Further: test concentration not given here. As to conditions: higher = more signal.
The nature of test [14]: compound effects on multiple myeloma cell viability – MM1S, calcein-AM fluorescence, 48 h, basal, profiling panel (AID 1165). Further: test concentration not given here. Conditions: higher = more signal.
Test [15] can be described thus: calcein-AM signal in unstimulated myeloma cells – cell-based, calcein-AM fluorescence, 48 h, PK04 Diversity Set, profiling panel (AID 1166).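 Further: cells grown under basal conditions without added stimulus; test concentration not given here.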 Conditions: RPMI8226 myeloma viability, higher = more signal.
Test [16] can be described thus: JC-1 mitochondrial signal, unstimulated HepG2 cells – cell-based, JC-1 fluorescence, 24 h, 100 nL compound, profiling panel (AID 1167). Further: test concentration not given here. Conditions: HepG2 mitochondrial potential, higher = more signal.
Test [17] can be described thus: JC-1 mitochondrial signal, unstimulated adipocytes – cell-based, JC-1 fluorescence, 3T3-L1 adipocytes, 24 h, 100 nL compound, profiling panel (AID 1168). Further: test concentration not given here. Conditions: JC-1 mitochondrial fluorescence, higher = more signal, called active from +8 up or from −8 down.
A short description of test [18]: JC-1 mitochondrial signal, unstimulated myeloma cells – cell-based, JC-1 fluorescence, RPMI8226, 24 h, 100 nL compound, profiling panel (AID 1169). Further: test concentration not given here. Conditions: JC-1 mitochondrial potential fluorescence, higher = more signal.
Test [19] is described as follows: JC-1 mitochondrial signal, unstimulated MM1S myeloma – cell-based, JC-1 fluorescence, 24 h, 100 nL compound, profiling panel (AID 1170). Further: test concentration not given here. Conditions: MM1S mitochondrial potential, higher = more signal.
Test [20] in a line: resazurin metabolic signal in A549 cells – cell-based, resazurin fluorescence, 24 h, PK04 Diversity Set, profiling panel (AID 1171). Further: test concentration not given here. Conditions: A549 viability, higher = more signal, called active from +8 up or from −8 down. Background: Alamar Blue is a resazurin reagent that responds to reducing activity.

Sequence of NADPH oxidase 4 (Homo sapiens) (Q9NPH5 whole entry, looked up): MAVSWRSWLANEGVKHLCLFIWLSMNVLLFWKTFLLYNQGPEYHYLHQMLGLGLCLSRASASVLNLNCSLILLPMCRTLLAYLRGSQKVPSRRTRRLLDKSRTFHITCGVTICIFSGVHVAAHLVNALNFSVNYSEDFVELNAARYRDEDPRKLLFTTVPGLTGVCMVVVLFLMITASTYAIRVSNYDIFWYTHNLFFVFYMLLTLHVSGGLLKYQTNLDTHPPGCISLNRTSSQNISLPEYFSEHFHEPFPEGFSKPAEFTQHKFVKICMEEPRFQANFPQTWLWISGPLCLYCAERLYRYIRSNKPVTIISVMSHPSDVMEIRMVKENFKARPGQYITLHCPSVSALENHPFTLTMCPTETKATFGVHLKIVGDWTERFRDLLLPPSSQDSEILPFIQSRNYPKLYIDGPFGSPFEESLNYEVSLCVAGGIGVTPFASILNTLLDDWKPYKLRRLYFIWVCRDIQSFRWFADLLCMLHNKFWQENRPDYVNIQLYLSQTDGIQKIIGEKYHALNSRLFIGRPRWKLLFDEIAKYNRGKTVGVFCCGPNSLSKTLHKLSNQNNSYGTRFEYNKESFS
Sequence of NADPH oxidase 2 (Homo sapiens) (P04839 whole entry, looked up): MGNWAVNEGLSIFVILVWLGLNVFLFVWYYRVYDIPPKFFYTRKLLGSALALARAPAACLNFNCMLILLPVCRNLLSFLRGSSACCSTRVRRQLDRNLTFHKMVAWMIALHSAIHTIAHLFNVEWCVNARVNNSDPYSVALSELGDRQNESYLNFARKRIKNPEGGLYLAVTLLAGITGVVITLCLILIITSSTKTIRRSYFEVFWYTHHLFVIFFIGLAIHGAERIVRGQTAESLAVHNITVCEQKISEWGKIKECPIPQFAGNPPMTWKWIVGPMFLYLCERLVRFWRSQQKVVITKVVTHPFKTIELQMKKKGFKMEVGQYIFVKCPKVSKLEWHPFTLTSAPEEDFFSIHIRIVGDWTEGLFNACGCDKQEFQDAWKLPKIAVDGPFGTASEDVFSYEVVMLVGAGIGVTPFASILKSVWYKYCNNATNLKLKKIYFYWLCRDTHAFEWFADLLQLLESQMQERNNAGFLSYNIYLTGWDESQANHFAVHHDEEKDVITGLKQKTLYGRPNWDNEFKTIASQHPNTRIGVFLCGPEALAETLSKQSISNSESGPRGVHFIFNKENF
Sequence of NADPH oxidase 5 (Homo sapiens) (Q96PH1 whole entry, looked up): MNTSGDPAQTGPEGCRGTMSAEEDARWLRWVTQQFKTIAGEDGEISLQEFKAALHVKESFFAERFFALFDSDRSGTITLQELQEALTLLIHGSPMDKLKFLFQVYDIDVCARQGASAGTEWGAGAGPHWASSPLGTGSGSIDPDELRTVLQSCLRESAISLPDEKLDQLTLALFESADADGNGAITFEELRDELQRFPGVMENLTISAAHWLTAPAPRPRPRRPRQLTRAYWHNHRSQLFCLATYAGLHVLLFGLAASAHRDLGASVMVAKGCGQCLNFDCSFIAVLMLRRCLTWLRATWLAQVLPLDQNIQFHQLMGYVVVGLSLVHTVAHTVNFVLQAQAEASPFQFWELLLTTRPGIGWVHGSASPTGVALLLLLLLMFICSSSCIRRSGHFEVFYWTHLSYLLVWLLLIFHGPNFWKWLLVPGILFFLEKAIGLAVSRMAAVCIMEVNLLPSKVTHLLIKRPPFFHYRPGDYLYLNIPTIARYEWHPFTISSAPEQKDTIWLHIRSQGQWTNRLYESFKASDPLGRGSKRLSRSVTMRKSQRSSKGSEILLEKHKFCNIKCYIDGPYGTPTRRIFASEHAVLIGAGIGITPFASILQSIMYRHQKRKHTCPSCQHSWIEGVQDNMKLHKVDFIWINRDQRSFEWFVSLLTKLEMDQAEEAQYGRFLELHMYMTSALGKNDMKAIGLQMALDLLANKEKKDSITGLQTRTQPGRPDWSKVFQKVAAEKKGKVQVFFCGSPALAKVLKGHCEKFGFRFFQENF

With `[N-]=[N+]=NCc1ccccc1[C@H]1OC(c2ccc(OCCCO)cc2)=N[C@@]1(CCS(=O)(=O)c1ccccc1)C(N)=O`, the z-score in [1] was -0.56 (inactive); in [3] it was 24.1 (active); in [4], 6.95 (inactive); in test [5] it was 1.56 (inactive); in test [6], 0.764 (inactive); in test [7], 0.273. For the same compound, the z-score was 1.39 (inactive) in test [8]; 2.23 (inactive) in test [9]; 1.78 in [10]; -0.733 in test [11]; 0.0036 in test [12]; -0.423 in [13]. Moreover, the z-score in test [14] was -1.83; in test [15] it was -0.973; in test [16], -2.13; in [17], -1.36 (inactive); in test [18] it was -0.397; in [19], -0.606. Also, in [20], the z-score is 0.547 (inactive). The same compound displayed a composite z-score in test [2] of 0.345.

Turning to `COC(=O)C1(Cc2ccccc2)C=C2C(=C(c3ccccc3)C(=O)C2C)CN1` (stereo not given), the z-score in test [1] was -1.38 (inactive); in [3], 2.11 (inactive); in test [4] it was -0.0273 (inactive); in test [5], 0.423 (inactive); in test [6], 0.298 (inactive); in [7] it was 0.208. Moreover, the z-score in test [8] is -0.66 (inactive); in test [9], -3.74 (inactive); in test [10] it was -3.29; in test [11] it was -0.874; in [12] it was 0.24; in test [13] it was -0.515. Also, the z-score in test [14] was -0.451; in test [15], -0.91; in test [16], -0.832; in test [17] it was -1.12 (inactive); in test [18] it was 0.213; in [19] it was -0.291. For the same compound, the z-score in test [20] is -0.358 (inactive). Also, the composite z-score in [2] turned out to be 1.23.

As for `COc1cc2c(cc1OC)CN(C(=O)[C@H]1[C@@H]3C(=O)O[C@@H](c4ccccc4)[C@@H](c4ccccc4)N3[C@@H](c3ccc(OCCO)cc3)[C@]13C(=O)Nc1ccc(C#CC4(O)CCCCCC4)cc13)CC2`, the z-score in [1] is 1.9 (inactive); in test [3] it was 3.15 (inactive); in test [4], 2.15 (inactive); in [5] it was 1.08 (inactive); in test [6], 1.35 (inactive); in [7] it was 0.108. Besides, the z-score in test [8] is 1.32 (inactive); in test [9] it was 0.882 (inactive); in test [10] it was 1.28; in [11], 0.943; in test [12], 0.0483; in test [13] it was 1.17. The z-score in [14] was 0.217; in test [15], 0.0846; in [16] it was -0.871; in test [17], 0.568 (inactive); in [18] it was -0.338; in test [19] it was -0.852. Moreover, the z-score in test [20] was -0.354 (inactive). Besides, in test [2], the composite z-score was determined as 1.51.

As for `O=C1c2ccccc2[C@@]2(Cc3ccccc3N(C3CC3)C2=O)[C@H](c2ccc(CO)cc2)N1C1CCCCC1`, the z-score in test [1] was -0.301 (inactive); in test [3] it was 0.667 (inactive); in [4] it was -0.0557 (inactive); in test [5], 0.181 (inactive); in test [6], 0.181 (inactive); in [7], -0.0814. In addition, the z-score was 0.112 (inactive) in [8]; -1.7 (inactive) in [9]; -1.45 in test [10]; -0.506 in test [11]; -0.621 in [12]; -0.578 in test [13]. Besides, the z-score in [14] is -0.258; in test [15], -2.4; in test [16], -0.266; in test [17] it was -0.971 (inactive); in test [18], 0.818; in [19] it was 0.144. Further, the z-score in test [20] is -0.179 (inactive). In [2], this compound registered a composite z-score of -0.0066.

In the case of `CCN(CC)c1ccc(N2CC=CC34O[C@@H]5/C=C\CCC(C)OC(=O)C5[C@H]3C(=O)N(CCO)[C@@H]4C2=O)cc1` (stereo not given in full), the z-score in test [1] was -0.244 (inactive); in test [3], 3.17 (inactive); in [4], 0.615 (inactive); in test [5], 0.411 (inactive); in test [6], 0.162 (inactive); in [7], -0.369. The z-score is -0.361 (inactive) in test [8]; 0.785 (inactive) in [9]; 1.36 in test [10]; 0.17 in [11]; 0.879 in [12]; 0.498 in test [13]. The z-score was -0.379 in test [14]; -0.597 in test [15]; 0.178 in test [16]; -0.905 (inactive) in test [17]; -0.22 in test [18]; 1.83 in test [19]. Also, in [20], the z-score is -0.857 (inactive). The same compound yielded a composite z-score in [2] of 0.33.

In the case of `[N-]=[N+]=NCc1ccccc1C[C@@]1(C(=O)NCCN2CCOCC2)N=C(c2ccc(OCCCO)cc2)O[C@@H]1c1ccccc1N=[N+]=[N-]`, the z-score is -0.337 (inactive) in test [1]; 31.3 (active) in [3]; 27.4 (active) in test [4]; 2.72 (inactive) in test [5]; 2.46 (inactive) in test [6]; 1.17 in test [7]. Besides, the z-score in test [8] is -3.58 (inactive); in test [9] it was -1.36 (inactive); in test [10], -2.32; in [11] it was -1.6; in test [12], 1.61; in [13], -1.05. The z-score is -1.31 in test [14]; -3.68 in test [15]; 0.862 in [16]; -1.38 (inactive) in test [17]; -0.923 in test [18]; -1.12 in [19]. Besides, the z-score in test [20] was -0.0172 (inactive). The composite z-score in test [2] worked out at 0.534.

Take `C=C(C(=O)CC[C@H](OC(C)=O)c1cccc(OCCO)c1)C(C)C`: the z-score in test [1] was 0.667 (inactive); in test [3] it was 2.12 (inactive); in test [4] it was -1.94 (inactive); in [5] it was 1.7 (inactive); in [6], -1.7 (inactive); in test [7], 0.617. Also, the z-score is -1.48 (inactive) in [8]; -0.481 (inactive) in test [9]; -1.61 in [10]; -0.271 in test [11]; 0.8 in [12]; -0.979 in [13]. Further, the z-score in [14] is -0.624; in [15], -0.814; in [16] it was -1.1; in test [17], 0.113 (inactive); in [18] it was -0.427; in test [19], 0.89. Further, the z-score in test [20] is -0.62 (inactive). The compound further came in with a composite z-score in [2] of -0.283.

Turning to `COC(=O)[C@@]1(Cc2ccc(F)cc2)[C@H]2c3cc(C(=O)N4CCCC4)n(CCc4c[nH]c5ccc(OC)cc45)c3C[C@H]2CN1C(=O)c1ccccc1`, the z-score is -1.06 (inactive) in [1]; 4.03 (inactive) in test [3]; -0.165 (inactive) in [4]; 0.217 (inactive) in [5]; -0.583 (inactive) in test [6]; 1.03 in [7]. Also, the z-score was -3.07 (inactive) in [8]; 0.118 (inactive) in [9]; -2.39 in test [10]; -2.28 in [11]; 0.787 in test [12]; -0.906 in test [13]. The z-score in test [14] is -2.13; in [15], -4.1; in [16] it was 1; in [17], -1.33 (inactive); in [18] it was -0.917; in [19], -2. The z-score in test [20] is -1.63 (inactive). The compound also showed a composite z-score in [2] of 1.97.

On to `C#CCNC(=O)[C@H](Cc1ccccc1)NC(=O)[C@@H](N=[N+]=[N-])C(C)C`, for which the z-score in test [1] is 0.367 (inactive); in test [3], 0.0059 (inactive); in test [4], 0.705 (inactive); in test [5], 0.0901 (inactive); in test [6] it was 0.405 (inactive); in test [7], -0.52. Also, the z-score in test [8] was 0.291 (inactive); in test [9] it was -0.18 (inactive); in test [10], 0.323; in test [11] it was -0.447; in test [12], -0.804; in test [13], 0.0785. Further, the z-score in test [14] is 0.579; in [15] it was 0.116; in test [16] it was -0.266; in test [17] it was -0.503 (inactive); in test [18] it was -0.205; in test [19] it was 0.254. The z-score in test [20] is 0.903 (inactive). The composite z-score in test [2] was -0.145.
